We go through three compounds from PubChem BioAssay (EPA / NIEHS).

Active and inactive are the calls of the source. Rule for the calls: active = hit-call score of the fitted dose curve at least 0.9, where 1 is the maximum; inactive = score below 0.9.

Conditions in all cases: mRNA level, 48 h; actives raise or lower the signal
Read-out in assay [1]: Bcl-2 (BID) gene, BID (gene 637)
As to the kind of experiment: LTEA_HepaRG_BID: Life Technologies and Expression Analysis (LTEA) Assay for Bcl-2 (BID) gene using HepaRG (AID 2283476). The procedure, abridged:
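Gene expression by qRT-PCR in HepaRG cells after 48 h exposure, duplicate wells, eight half-log concentrations topping at 100 uM in 0.5% DMSO. Normalized to ACTB, GAPDH, POLR2A; bidirectional fitting relative to DMSO.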

Read-out in assay [2]: Caspase-3 (Homo sapiens) (UniProt P42574)
The assay can be described thus: LTEA_HepaRG_CASP3: Life Technologies and Expression Analysis (LTEA) Assay for cysteine-aspartic acid protease (CASP3) using HepaRG (AID 2283477). The procedure, abridged:
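In HepaRG liver cells dosed for 48 h at up to 100 uM (eight-point, duplicate), CASP3 expression changes are scored by qRT-PCR. Activity is fitted in both directions with 0.5% DMSO as baseline.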

Read-out in assay [3]: Cytochrome P450 (CYP24A1), CYP24A1 (gene 1591)
The assay can be described thus: LTEA_HepaRG_CYP24A1: Life Technologies and Expression Analysis (LTEA) Assay for Cytochrome P450 (CYP24A1) using HepaRG (AID 2283478). The procedure, abridged: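 Human liver HepaRG cultures receive each chemical for 48 h across an eight-point half-log series topping at 100 uM in 0.5% DMSO. Induction or suppression of CYP24A1 mRNA is scored relative to vehicle after housekeeping-gene normalization.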

Read-out in assay [4]: Cytochrome P450 (CYP1A2), CYP1A2 (gene 1544)
The assay can be described thus: LTEA_HepaRG_CYP1A2: Life Technologies and Expression Analysis (LTEA) Assay for Cytochrome P450 (CYP1A2) using HepaRG (AID 2283479). An outline of the steps: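 Assesses CYP1A2 mRNA in human HepaRG liver cells after 48 h chemical exposure at up to 100 uM. Values come from qRT-PCR with bidirectional curve fitting relative to DMSO.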

Read-out in assay [5]: cysteine-aspartic acid protease (CASP8), CASP8 (gene 841)
As to the kind of experiment: LTEA_HepaRG_CASP8: Life Technologies and Expression Analysis (LTEA) Assay for cysteine-aspartic acid protease (CASP8) using HepaRG (AID 2283480). An outline of the steps:
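Differentiated HepaRG cells in serum-free induction medium, 48 h exposure, eight-point half-log series from 100 uM in 0.5% DMSO, duplicates. CASP8 mRNA by qRT-PCR, normalized to ACTB, GAPDH, POLR2A; bidirectional fit versus DMSO.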

Read-out in assay [6]: Cytochrome P450 (CYP2B6), CYP2B6 (gene 1555)
The assay can be described thus: LTEA_HepaRG_CYP2B6: Life Technologies and Expression Analysis (LTEA) Assay for Cytochrome P450 (CYP2B6) using HepaRG (AID 2283481). The procedure, abridged: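 Using 48 h treatment of HepaRG cells in serum-free induction medium, concentrations spanned half-log steps from 100 uM in 0.5% DMSO vehicle. CYP2B6 mRNA induction or loss is scored by qRT-PCR against DMSO.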

Read-out in assay [7]: Cytochrome P450 2C19 (Homo sapiens) (UniProt P33261)
As to the kind of experiment: LTEA_HepaRG_CYP2C19: Life Technologies and Expression Analysis (LTEA) Assay for CYP2C19 using HepaRG (AID 2283482). An outline of the steps:
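Human HepaRG liver cells received test chemicals for 48 h (highest 100 uM, half-log dilutions in 0.5% DMSO). CYP2C19 mRNA induction or loss is read by multiplexed qRT-PCR and fitted in both directions versus vehicle.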

Read-out in assay [8]: CYP2C8 (gene 1558)
As to the kind of experiment: LTEA_HepaRG_CYP2C8: Life Technologies and Expression Analysis (LTEA) Assay for CYP2C8 using HepaRG (AID 2283483). The procedure, abridged: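 Differentiated HepaRG cells in serum-free induction medium exposed 48 h in duplicate to 8 half-log concentrations from 100 uM in 0.5% DMSO. CYP2C8 mRNA by qRT-PCR normalized to ACTB, GAPDH, POLR2A; bidirectional fit versus DMSO.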

Read-out in assay [9]: CYP2E1 (gene 1571)
As to the kind of experiment: LTEA_HepaRG_CYP2E1: Life Technologies and Expression Analysis (LTEA) Assay for CYP2E1 using HepaRG (AID 2283485). An outline of the steps:
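HepaRG cells, plated 48 h, then exposed 48 h in serum-free induction medium to eight half-log concentrations from 100 uM in 0.5% DMSO, duplicate. CYP2E1 mRNA by qRT-PCR, normalized to ACTB/GAPDH/POLR2A; bidirectional fit versus DMSO.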

Read-out in assay [10]: CYP4A11 (gene 1579)
As to the kind of experiment: LTEA_HepaRG_CYP4A11: Life Technologies and Expression Analysis (LTEA) Assay for CYP4A11 using HepaRG (AID 2283486). An outline of the steps:
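Readout is CYP4A11 mRNA induction or suppression (qRT-PCR, ACTB/GAPDH/POLR2A normalization) in human HepaRG cells after 48 h chemical treatment, concentrations to 100 uM in 0.5% DMSO, fitted bidirectionally against vehicle.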

Read-out in assay [11]: Cytochrome P450 3A4 (Homo sapiens) (UniProt P08684)
As to the kind of experiment: LTEA_HepaRG_CYP3A4: Life Technologies and Expression Analysis (LTEA) Assay for CYP3A4 using HepaRG (AID 2283487). An outline of the steps: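 Differentiated HepaRG cells in serum-free induction medium exposed in duplicate for 48 h to 8 half-log concentrations up to 100 uM in 0.5% DMSO. CYP3A4 mRNA measured by qRT-PCR normalized to ACTB, GAPDH and POLR2A; bidirectional fit versus DMSO.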

Read-out in assay [12]: DNA damage-inducible transcript 3 (DDIT3), DDIT3 (gene 1649)
The assay can be described thus: LTEA_HepaRG_DDIT3: Life Technologies and Expression Analysis (LTEA) Assay for DNA damage-inducible transcript 3 (DDIT3) using HepaRG (AID 2283488). An outline of the steps:
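HepaRG cells, 48 h after plating, exposed 48 h in serum-free induction medium to 8 half-log concentrations up to 100 uM in 0.5% DMSO, in duplicate. DDIT3 mRNA measured by TaqMan qRT-PCR, normalized to ACTB, GAPDH and POLR2A. Fitted bidirectionally against DMSO.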

Read-out in assay [13]: Pro-epidermal growth factor (Homo sapiens) (UniProt P01133)
As to the kind of experiment: LTEA_HepaRG_EGF: Life Technologies and Expression Analysis (LTEA) Assay for Epidermal growth factor (EGF) using HepaRG (AID 2283489). The procedure, abridged:
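EGF expression changes in human HepaRG cells are scored by bidirectional fitting relative to 0.5% DMSO controls. Chemicals are tested at eight half-log concentrations up to 100 uM for 48 h in serum-free induction medium.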

Read-out in assay [14]: Early growth response protein 1 (EGR1) transcription factor, EGR1 (gene 1958)
The assay can be described thus: LTEA_HepaRG_EGR1: Life Technologies and Expression Analysis (LTEA) Assay for Early growth response protein 1 (EGR1) transcription factor using HepaRG (AID 2283490). The procedure, abridged:
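Differentiated HepaRG cells in serum-free induction medium exposed 48 hours, duplicate, to 8 half-log concentrations up to 100 uM in 0.5% DMSO. EGR1 mRNA measured by TaqMan qRT-PCR, normalized to ACTB, GAPDH, POLR2A; bidirectional fit versus DMSO.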

Read-out in assay [15]: Ezrin (EZR), EZR (gene 7430)
The assay can be described thus: LTEA_HepaRG_EZR: Life Technologies and Expression Analysis (LTEA) Assay for Ezrin (EZR) using HepaRG (AID 2283491). An outline of the steps:
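Differentiated human HepaRG cells, 48 h after plating, were exposed in serum-free induction medium for 48 hours to eight half-log concentrations up to 100 uM in 0.5% DMSO. EZR mRNA was measured by TaqMan qRT-PCR, normalized to ACTB, GAPDH and POLR2A, and fitted bidirectionally against DMSO.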

Read-out in assay [16]: Cytochrome P450 3A7 (Homo sapiens) (UniProt P24462)
The assay can be described thus: LTEA_HepaRG_CYP3A7: Life Technologies and Expression Analysis (LTEA) Assay for CYP3A7 using HepaRG (AID 2283492). An outline of the steps: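 Cells were thawed, plated, cultured 48 h, then treated for a further 48 h with chemicals (eight-point half-log series from 100 uM, 0.5% DMSO). RNA was isolated and CYP3A7 expression quantified by qRT-PCR normalised to ACTB, GAPDH and POLR2A.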

Read-out in assay [17]: CYP3A5 (gene 1577)
As to the kind of experiment: LTEA_HepaRG_CYP3A5: Life Technologies and Expression Analysis (LTEA) Assay for CYP3A5 using HepaRG (AID 2283493). An outline of the steps: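 HepaRG cells, plated 48 h then in serum-free induction medium, dosed in duplicate for 48 h with eight half-log concentrations up to 100 uM in 0.5% DMSO. Gene mRNA by Fluidigm TaqMan qRT-PCR, normalized to ACTB, GAPDH, POLR2A.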

Read-out in assay [18]: Fatty Acid-Binding Protein 1 (FABP1), FABP1 (gene 2168)
The assay can be described thus: LTEA_HepaRG_FABP1: Life Technologies and Expression Analysis (LTEA) Assay for Fatty Acid-Binding Protein 1 (FABP1) using HepaRG (AID 2283494). The procedure, abridged: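 Differentiated human HepaRG cells exposed 48 h in serum-free induction medium to eight half-log concentrations up to 100 uM (0.5% DMSO), duplicate. FABP1 mRNA by qRT-PCR, normalised to ACTB, GAPDH, POLR2A; bidirectional fitting against DMSO.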

Read-out in assay [19]: Cytochrome P450 4A22 (Homo sapiens) (UniProt Q5TCH4)
As to the kind of experiment: LTEA_HepaRG_CYP4A22: Life Technologies and Expression Analysis (LTEA) Assay for Cytochrome P450 4A22 (CYP4A22) using HepaRG (AID 2283495). The procedure, abridged:
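Cryopreserved HepaRG cells, plated and cultured 48 h, then switched to serum-free induction medium and treated 48 h (duplicates, up to 100 uM, half-log steps, 0.5% DMSO). Expression change of CYP4A22 was fitted bidirectionally against vehicle.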

Read-out in assay [20]: CYP2C9 (gene 1559)
As to the kind of experiment: LTEA_HepaRG_CYP2C9: Life Technologies and Expression Analysis (LTEA) Assay for CYP2C9 using HepaRG (AID 2283484). An outline of the steps:
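Differentiated human HepaRG cells in serum-free induction medium were exposed 48 h to chemicals in 8-point half-log series from 100 uM (0.5% DMSO), in duplicate. CYP2C9 mRNA was measured by qRT-PCR, normalized to ACTB/GAPDH/POLR2A, with bidirectional fitting versus DMSO.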

Chain of Cytochrome P450 2C19 (Homo sapiens) (P33261 whole entry, looked up): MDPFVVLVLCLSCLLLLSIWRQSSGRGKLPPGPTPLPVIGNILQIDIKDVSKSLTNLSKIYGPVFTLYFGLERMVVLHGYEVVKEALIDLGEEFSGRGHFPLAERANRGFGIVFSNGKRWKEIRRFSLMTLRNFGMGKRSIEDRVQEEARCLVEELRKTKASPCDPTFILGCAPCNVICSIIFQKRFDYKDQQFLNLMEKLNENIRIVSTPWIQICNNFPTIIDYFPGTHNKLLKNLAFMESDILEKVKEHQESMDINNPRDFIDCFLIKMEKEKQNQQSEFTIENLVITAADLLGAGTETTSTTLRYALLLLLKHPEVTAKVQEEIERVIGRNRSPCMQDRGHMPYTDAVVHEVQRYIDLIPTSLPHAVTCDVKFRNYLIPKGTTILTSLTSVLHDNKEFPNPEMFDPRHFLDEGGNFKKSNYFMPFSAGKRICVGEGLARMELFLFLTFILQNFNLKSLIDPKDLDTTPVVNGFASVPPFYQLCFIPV
Chain of Cytochrome P450 3A7 (Homo sapiens) (P24462 whole entry, looked up): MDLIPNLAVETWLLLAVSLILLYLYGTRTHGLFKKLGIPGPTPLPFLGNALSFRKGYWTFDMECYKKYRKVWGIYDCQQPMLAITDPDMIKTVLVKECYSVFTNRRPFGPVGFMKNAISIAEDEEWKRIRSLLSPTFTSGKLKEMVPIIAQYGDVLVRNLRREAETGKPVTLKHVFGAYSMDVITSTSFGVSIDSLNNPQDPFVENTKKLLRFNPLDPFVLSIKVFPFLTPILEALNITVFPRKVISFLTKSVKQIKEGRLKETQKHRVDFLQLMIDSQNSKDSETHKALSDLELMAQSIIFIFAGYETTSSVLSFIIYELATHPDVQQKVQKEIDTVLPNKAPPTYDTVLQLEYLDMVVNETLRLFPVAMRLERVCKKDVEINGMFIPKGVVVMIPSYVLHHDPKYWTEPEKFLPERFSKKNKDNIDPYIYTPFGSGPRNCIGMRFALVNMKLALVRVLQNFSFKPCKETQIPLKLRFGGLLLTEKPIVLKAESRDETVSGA
Chain of Cytochrome P450 3A4 (Homo sapiens) (P08684 whole entry, looked up): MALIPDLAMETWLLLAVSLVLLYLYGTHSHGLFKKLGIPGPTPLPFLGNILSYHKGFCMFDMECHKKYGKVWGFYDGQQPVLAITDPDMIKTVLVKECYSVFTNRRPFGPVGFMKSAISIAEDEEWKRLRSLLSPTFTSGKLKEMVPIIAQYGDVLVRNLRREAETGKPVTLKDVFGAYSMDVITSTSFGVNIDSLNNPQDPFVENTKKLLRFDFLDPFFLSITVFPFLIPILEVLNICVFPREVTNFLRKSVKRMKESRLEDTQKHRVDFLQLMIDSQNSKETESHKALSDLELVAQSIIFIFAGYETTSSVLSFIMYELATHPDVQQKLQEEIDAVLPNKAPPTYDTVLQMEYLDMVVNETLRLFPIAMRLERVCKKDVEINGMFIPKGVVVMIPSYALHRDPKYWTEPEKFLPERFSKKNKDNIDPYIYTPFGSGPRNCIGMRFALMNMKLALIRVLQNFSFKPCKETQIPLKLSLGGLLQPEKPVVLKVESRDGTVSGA
Chain of Caspase-3 (Homo sapiens) (P42574 whole entry, looked up): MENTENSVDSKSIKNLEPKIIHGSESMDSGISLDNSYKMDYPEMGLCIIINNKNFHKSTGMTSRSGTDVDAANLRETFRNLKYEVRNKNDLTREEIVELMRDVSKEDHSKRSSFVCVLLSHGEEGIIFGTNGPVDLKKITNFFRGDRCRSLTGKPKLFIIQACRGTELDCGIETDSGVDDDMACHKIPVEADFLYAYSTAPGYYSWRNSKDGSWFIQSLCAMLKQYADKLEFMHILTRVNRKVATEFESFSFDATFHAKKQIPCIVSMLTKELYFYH

Consider `C[N+]1(C)CCCCC1`, for which the compound was called inactive in assay [1], in assay [2], in [3], in [4], in assay [5] and in assay [6]. The result in [7], in assay [8], in assay [9], in assay [10], in [11] and in [12] was inactive. Moreover, the outcome in assay [13], in [14], in assay [15], in [16], in assay [17] and in assay [18] was inactive. Also, the compound was called inactive in [19].
In the case of `CCCCOC(=O)[C@@H](C)Oc1ccc(Oc2ccc(C#N)cc2F)cc1`, the result in [1], in assay [2], in assay [3], in assay [5], in assay [6] and in [7] was inactive. Further, the compound was called inactive in assay [8], in assay [9], in assay [11], in assay [12], in assay [13] and in [14]. The outcome in assay [15], in [16], in assay [17] and in assay [18] was inactive. The AC50 – broadly, the midpoint of the concentration-response curve, whichever way the signal moves – in assay [4] was 38.5 µM (active); in [10], 32.4 µM (active); in assay [19] it was 18.7 µM (active).
On to `CCOC(=O)CC(SP(=O)(OC)OC)C(=O)OCC` (configuration not stated), for which the outcome in [1], in assay [2], in [3], in [4], in assay [5] and in assay [7] was inactive. Besides, the outcome in assay [8], in assay [20], in [10], in [11], in [12] and in assay [13] was inactive. The compound was classed as inactive in [14], in assay [15], in [16], in assay [17] and in [19]. Moreover, the AC50 in assay [6] is 50 µM (active); in [9] it was 25.1 µM (active).
